# Active and inactive are the calls of the source.
# Assays:
# [1] = small molecules captured by biotinylated probe aFSTL3 – biochemical, small-molecule microarray, fluorescence 635/667, stem cell growth factor project, primary screen (AID 1064); conditions: higher = more signal;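 note: measures binding of the biotinylated anti-FSTL3 antibody to printed compounds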
# [2] = binders from COS7 lysate, DM2A8 probe, primary screen, torsin A project, cell lysate, small-molecule microarray, fluorescence 635/667 (AID 1065); conditions: higher = more signal, COS7 lysate expressing mutant human TOR1A
# [3] = small molecules captured by biotinylated probe aFGF2 – biochemical, small-molecule microarray, fluorescence 635/667, stem cell growth factor project, primary screen (AID 1067); conditions: higher = more signal;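 note: measures binding of biotinylated aFGF2 protein to printed compounds on slides; z-score merges feature fluorescence and signal-to-noise across triplicate slides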
# [4] = small molecules captured by biotinylated probe aFGF10 – biochemical, small-molecule microarray, fluorescence 635/667, stem cell growth factor project, primary screen (AID 1071); conditions: higher = more signal;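 note: score merges 667 nm spot intensity and signal to noise from triplicate slides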
# [5] = molecular target: Neurogenic locus notch homolog protein 2 (Homo sapiens) (UniProt Q04721); experiment: small molecules binding Notch2 protein – biochemical, small-molecule microarray, 635 nm fluorescence, stem cell growth factors, primary screen (AID 1073); conditions: higher = more signal
# Neurogenic locus notch homolog protein 2 (Homo sapiens), sequence (Q04721 whole entry, looked up, canonical isoform): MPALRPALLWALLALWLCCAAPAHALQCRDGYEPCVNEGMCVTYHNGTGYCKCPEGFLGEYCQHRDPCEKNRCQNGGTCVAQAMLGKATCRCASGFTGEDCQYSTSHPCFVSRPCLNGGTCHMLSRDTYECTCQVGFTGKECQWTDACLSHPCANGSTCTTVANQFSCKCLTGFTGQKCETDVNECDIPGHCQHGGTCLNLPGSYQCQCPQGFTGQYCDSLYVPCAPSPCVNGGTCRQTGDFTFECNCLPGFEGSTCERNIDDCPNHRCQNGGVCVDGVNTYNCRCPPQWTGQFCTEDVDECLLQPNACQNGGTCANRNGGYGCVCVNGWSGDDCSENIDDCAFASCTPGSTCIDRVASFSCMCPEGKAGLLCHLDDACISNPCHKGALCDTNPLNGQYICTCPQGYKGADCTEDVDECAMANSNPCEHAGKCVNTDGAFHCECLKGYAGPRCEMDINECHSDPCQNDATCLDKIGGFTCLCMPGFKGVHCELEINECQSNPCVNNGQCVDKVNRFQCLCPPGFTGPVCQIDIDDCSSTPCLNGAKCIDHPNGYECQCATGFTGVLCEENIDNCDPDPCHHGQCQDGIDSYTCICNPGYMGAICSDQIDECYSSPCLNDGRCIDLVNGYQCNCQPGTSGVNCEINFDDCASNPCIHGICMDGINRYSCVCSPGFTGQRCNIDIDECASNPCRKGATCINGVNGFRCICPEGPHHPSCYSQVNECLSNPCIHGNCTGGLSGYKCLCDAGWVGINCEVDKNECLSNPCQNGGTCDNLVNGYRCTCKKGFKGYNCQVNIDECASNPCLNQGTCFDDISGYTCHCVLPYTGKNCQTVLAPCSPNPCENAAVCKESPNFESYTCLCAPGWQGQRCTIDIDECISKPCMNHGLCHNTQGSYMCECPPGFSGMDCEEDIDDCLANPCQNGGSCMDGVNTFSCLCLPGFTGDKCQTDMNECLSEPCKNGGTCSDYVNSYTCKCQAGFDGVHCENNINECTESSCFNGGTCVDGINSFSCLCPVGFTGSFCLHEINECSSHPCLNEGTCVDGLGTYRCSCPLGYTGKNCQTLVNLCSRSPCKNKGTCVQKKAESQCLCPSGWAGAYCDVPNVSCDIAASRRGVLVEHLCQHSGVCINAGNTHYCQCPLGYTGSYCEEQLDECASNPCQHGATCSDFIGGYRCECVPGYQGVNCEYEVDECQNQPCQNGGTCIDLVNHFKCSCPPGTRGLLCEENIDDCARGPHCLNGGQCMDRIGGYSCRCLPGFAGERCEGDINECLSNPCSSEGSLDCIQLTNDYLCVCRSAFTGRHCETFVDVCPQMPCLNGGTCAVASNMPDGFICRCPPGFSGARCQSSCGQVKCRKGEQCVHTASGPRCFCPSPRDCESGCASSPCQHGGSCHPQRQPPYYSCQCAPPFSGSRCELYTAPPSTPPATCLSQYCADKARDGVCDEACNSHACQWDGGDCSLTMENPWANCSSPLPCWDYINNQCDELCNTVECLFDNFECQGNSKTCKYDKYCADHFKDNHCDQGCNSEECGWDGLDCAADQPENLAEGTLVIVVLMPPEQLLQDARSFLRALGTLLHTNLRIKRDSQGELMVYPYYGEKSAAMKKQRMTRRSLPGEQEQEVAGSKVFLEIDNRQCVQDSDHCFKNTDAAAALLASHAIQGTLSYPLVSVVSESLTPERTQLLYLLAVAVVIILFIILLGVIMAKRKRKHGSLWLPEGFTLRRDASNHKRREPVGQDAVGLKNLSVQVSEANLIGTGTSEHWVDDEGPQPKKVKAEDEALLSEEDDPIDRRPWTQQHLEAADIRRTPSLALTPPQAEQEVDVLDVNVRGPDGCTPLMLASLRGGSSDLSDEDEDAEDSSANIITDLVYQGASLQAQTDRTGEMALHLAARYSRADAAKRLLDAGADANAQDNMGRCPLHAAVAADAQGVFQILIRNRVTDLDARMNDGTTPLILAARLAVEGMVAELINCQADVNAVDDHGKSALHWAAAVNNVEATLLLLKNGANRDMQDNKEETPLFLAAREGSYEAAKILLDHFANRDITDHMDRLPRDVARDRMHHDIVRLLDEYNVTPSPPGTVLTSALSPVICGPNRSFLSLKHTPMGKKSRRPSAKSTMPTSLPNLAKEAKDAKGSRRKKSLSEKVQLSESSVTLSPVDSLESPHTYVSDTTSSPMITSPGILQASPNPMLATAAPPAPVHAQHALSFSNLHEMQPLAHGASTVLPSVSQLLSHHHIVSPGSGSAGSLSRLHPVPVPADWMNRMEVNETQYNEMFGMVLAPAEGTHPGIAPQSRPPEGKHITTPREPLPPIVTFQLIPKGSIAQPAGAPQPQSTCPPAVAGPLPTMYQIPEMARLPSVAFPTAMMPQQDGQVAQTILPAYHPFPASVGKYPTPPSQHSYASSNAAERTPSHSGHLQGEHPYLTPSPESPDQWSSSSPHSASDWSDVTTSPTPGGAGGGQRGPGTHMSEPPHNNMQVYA
# [6] = molecular target: Pro-neuregulin-1, membrane-bound isoform (Homo sapiens) (UniProt Q02297); experiment: small molecules binding neuregulin-1 protein – biochemical, small-molecule microarray, fluorescence 635/667, psychiatric disease protein project, primary screen (AID 1075); conditions: NRG1 binding, 635 nm fluorescence, higher = more signal;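 note: score combines 667 nm spot fluorescence with signal to noise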
# Pro-neuregulin-1, membrane-bound isoform (Homo sapiens), sequence (Q02297 whole entry, looked up, the tested form may be a part, canonical isoform): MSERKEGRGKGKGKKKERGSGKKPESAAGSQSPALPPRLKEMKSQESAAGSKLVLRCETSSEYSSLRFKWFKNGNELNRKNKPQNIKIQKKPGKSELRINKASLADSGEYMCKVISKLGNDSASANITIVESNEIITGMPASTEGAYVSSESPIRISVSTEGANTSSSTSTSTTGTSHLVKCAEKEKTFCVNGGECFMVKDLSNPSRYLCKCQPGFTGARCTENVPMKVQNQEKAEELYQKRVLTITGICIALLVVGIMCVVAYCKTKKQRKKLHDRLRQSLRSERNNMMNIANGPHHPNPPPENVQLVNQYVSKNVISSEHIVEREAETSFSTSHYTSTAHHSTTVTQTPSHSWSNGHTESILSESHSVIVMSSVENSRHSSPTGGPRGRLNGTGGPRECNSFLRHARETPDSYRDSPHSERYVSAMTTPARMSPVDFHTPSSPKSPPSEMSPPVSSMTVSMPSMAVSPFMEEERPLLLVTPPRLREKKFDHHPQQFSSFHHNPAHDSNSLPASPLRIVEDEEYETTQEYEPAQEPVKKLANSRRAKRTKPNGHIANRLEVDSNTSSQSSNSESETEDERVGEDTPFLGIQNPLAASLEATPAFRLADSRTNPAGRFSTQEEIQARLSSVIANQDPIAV
# [7] = test system: Neuregulin-1 EGF-like domain; experiment: small molecules binding NRG1 EGF domain – biochemical, small-molecule microarray, 635 nm fluorescence, primary screen (AID 1081); conditions: higher = more signal;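 note: binding of the protein to compounds printed on small-molecule microarray slides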
# [8] = FRG1 expression reporter modulators in myotubes – cell-based, C2C12 myotubes, firefly/Renilla luciferase, luminescence, FRG1 inhibition for FSHD, primary screen (AID 1084); conditions: FRG1 promoter luciferase, higher = more signal, called active from +8 up or from −8 down
# [9] = small molecules captured by biotinylated probe aFST – biochemical, small-molecule microarray, fluorescence 635/667, stem cell growth factor project, primary screen (AID 1086); conditions: higher = more signal;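 note: score merges 667 nm fluorescence with signal-to-noise of each printed compound spot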
# [10] = binders of probe aHhip on microarray, primary screen, stem cell growth factor project, biochemical, small-molecule microarray, fluorescence 635/667 (AID 1087); conditions: higher = more signal;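 note: score merges spot fluorescence at 667nm with spot signal to noise ratio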
Compound,composite z-score [1],composite z-score [2],composite z-score [3],composite z-score [4],composite z-score [5],composite z-score [6],composite z-score [7],z-score [8],composite z-score [9],composite z-score [10]
COC(=O)[C@H](C)NC(=O)CCC1CC(OC(=O)NCc2ccc3c(c2)OCO3)CC2(CCCC(COC(=O)NCCc3ccc(Cl)cc3)O2)O1 (stereo not given in full),-0.592,-0.406,-0.0812,0.218,0.576,0.212,0.562,0.628 (inactive),0.17,-0.126
COc1ccc(O[C@H]2C=C[C@@H](c3ccccc3)O[C@@H]2CON=C(C)CCN2CCCc3nc(C)c(C)cc32)cc1,-0.353,0.0823,-0.0812,0.076,0.476,0.626,0.954,-0.303 (inactive),0.698,-0.0328
COC(=O)[C@H](C)NC(=O)CCC1CC(OC(=O)NCCc2ccc(F)cc2)CC2(CCCC(COC(=O)NCc3ccccc3)O2)O1 (stereo not given in full),-0.749,-0.126,0.0002,0.677,1.06,0.648,0.964,1.61 (inactive),0.65,-0.305
O=C1C2=CC[C@H]3C(=O)N(C[C@@H]4CCCO4)C(=O)[C@H]3[C@H]2[C@H](O)[C@@H]2O[C@H]12,-0.275,0.191,-0.0878,0.111,-0.0143,-0.209,0.75,-1.42 (inactive),-0.258,-0.145
C[C@@H](c1ccccc1)N1C(=O)[C@H]2[C@H]3[C@H](O)[C@H](O)CC(=NNC(=O)OCc4ccccc4)[C@@H]3CC[C@H]2C1=O,-0.909,2.62,-0.203,-0.261,-0.155,-0.536,1.22,-0.491 (inactive),0.0473,0.161
COC(=O)[C@H](C)NC(=O)CCC1CC(OC(=O)NCCc2ccc(F)cc2)CC2(CCCC(COC(=O)NCCc3ccccc3OC)O2)O1 (stereo not given in full),-0.93,-0.328,-0.172,0.706,1.16,0.608,0.729,-0.0438 (inactive),-0.0835,-0.361
CCN1C(=O)[C@H]2[C@H]3[C@H](O)[C@H](O)CC(=NO[C@H](C)c4cn([C@@H]5COC[C@H]5O)nn4)[C@@H]3CC[C@H]2C1=O,-0.258,0.307,-0.0853,0.307,0.0679,-0.455,-0.14,0.225 (inactive),0.0423,-0.238
O=C1C=C[C@@H](O)[C@@H]2[C@@H]3C(=O)N(Cc4ccc5c(c4)OCO5)C(=O)[C@@H]3CC[C@@H]12,-0.624,-0.0026,-0.0925,0.28,0.628,0.199,0.764,0.189 (inactive),0.233,0.0722
CC(=O)OC[C@H]1O[C@H](C#CCCc2ccccc2)C=C[C@@H]1OC(C)=O,-0.692,0.271,-0.0732,0.335,0.445,1.22,0.543,0.0903 (inactive),0.302,0.0053
CC(C)[C@@H](OCc1ccccc1)[C@H](C)CON=C1[C@H]2CCn3c(=O)n(-c4ccccc4)c(=O)n3[C@H]2[C@H](O)[C@@H]2O[C@H]12,-0.375,0.616,0.0362,0.84,0.541,0.246,0.218,-0.157 (inactive),0.369,-0.126
CC(CCN1CCCc2nc(C)c(C)cc21)=NO[C@H](C)c1cn([C@H](CO)Cc2ccccc2)nn1,-0.303,0.455,-0.0568,0.545,0.531,0.0463,1.03,1.53 (inactive),0.64,-0.236
CCN1C(=O)[C@H]2[C@H]3[C@H](O)[C@H](O)CC(=NOC(C)CN4CCCc5nc(C)c(C)cc54)[C@@H]3CC[C@H]2C1=O (stereo not given in full),-0.342,0.564,-0.0468,0.49,0.724,-0.0318,0.963,-0.266 (inactive),0.372,0.0596
CCN1C(=O)[C@H]2[C@H]3[C@H](O)[C@H](O)CC(=NOC[C@@H](O)[C@H]4O[C@@H]5OC(C)(C)O[C@@H]5[C@H]4O)[C@@H]3CC[C@H]2C1=O,-0.635,-0.112,-0.173,0.242,0.352,0.12,-0.0114,-0.116 (inactive),0.156,-0.291
CO[C@@H]1[C@H](O)CO[C@H]1C=Cc1ccccc1,-0.392,-0.0641,-0.0715,0.211,0.128,0.206,0.874,-0.253 (inactive),0.228,-0.283
C[C@H]1CC[C@H]2C(=O)OC(COc3ccc(C(C)(C)C)cc3)CN2[C@@H]1c1ccc(Br)cc1 (stereo not given in full),-0.373,-0.52,-0.169,0.62,-0.123,0.449,1.05,0.458 (inactive),-0.0895,-0.0618
CCN1C(=O)[C@H]2[C@H]3[C@H](O)[C@H](O)CC(=NOCC(C)C)[C@H]3CC[C@H]2C1=O,-0.801,0.328,-0.0977,0.329,0.351,-0.139,0.124,0.268 (inactive),0.101,-0.079
